Holding throughout (type): functional
The target of assay [1] is Solute carrier family 2, facilitated glucose transporter member 1 (Homo sapiens) (UniProt P11166). Kind of assay: ST_JUDE_LEISH: Cytotoxicity at 2uM final concentration against transgenic Leishmania Mexicana promastigotes LmGLUT1 that are glucose transport deficient and complemented with the human glucose transporter GLUT1. Activity is measured by DNA content using SYBR green in vitro.

The target of assay [2] is Hexose transporter 1 (Plasmodium falciparum) (UniProt O97467). Kind of assay: ST_JUDE_LEISH: Cytotoxicity at 2uM final concentration against transgenic Leishmania Mexicana promastigotes LmPfHT that are glucose transport deficient and complemented with the Plasmodium falciparum hexose transporter. Activity is measured by DNA content using SYBR green in vitro.
The target of assay [3] is Glucose transporter (Leishmania mexicana) (UniProt O61059). Kind of assay: ST_JUDE_LEISH: Cytotoxicity at 2uM final concentration against transgenic Leishmania Mexicana promastigotes LmGT2 that are glucose transport deficient and complemented with the L. Mexicana glucose transporter 2. Activity is measured by DNA content using SYBR green in vitro.

This is an account of results in ChEMBL document CHEMBL3433997, “St. Jude Leishmania screening dataset” (2016).

Chain of Solute carrier family 2, facilitated glucose transporter member 1 (Homo sapiens) (P11166 whole entry): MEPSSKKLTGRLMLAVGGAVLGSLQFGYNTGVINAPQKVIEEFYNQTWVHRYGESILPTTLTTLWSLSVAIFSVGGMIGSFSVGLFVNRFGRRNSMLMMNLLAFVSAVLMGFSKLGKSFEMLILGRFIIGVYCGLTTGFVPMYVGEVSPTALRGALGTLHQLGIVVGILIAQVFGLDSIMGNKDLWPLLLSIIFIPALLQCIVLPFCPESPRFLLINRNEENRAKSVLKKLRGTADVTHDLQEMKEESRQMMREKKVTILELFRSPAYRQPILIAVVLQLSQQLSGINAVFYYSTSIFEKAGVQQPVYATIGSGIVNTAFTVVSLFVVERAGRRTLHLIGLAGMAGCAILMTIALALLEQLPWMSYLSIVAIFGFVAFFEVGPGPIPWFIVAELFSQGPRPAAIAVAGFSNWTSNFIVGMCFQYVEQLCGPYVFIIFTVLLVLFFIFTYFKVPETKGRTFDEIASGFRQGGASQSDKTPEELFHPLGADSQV

As to `CCc1c[nH]c2c(N3CCCS3(=O)=O)cc(C(=O)N[C@@H](Cc3ccccc3)[C@H](O)CNC(C)(C)c3cccc(C(F)(F)F)c3)cc12`, the inhibition (usually the change of the read-out against control, counted positive when it falls) in assay [1] is -0.71%; in assay [2], 0.86%; in assay [3], 0.6%.

Regarding `CC(=O)Nc1ccc(C(=O)Nc2cccc(-c3ccc(-c4nc5ccccc5[nH]4)cc3)c2)cn1`, the inhibition is 4.19% in assay [1], 3.31% in assay [2] and 5.92% in assay [3].

Take `COc1ccc(C2C(C(=O)Nc3ccc(C)c(F)c3)c3cc(OC)c(OC)cc3C(=O)N2C)cc1` (stereo not drawn): the inhibition in assay [1] worked out at 2.11%; in assay [2], 3.41%; in assay [3], 3.34%.

As to `CCCCCCN1CCC(NCc2cccc(C(F)(F)F)c2)CC1`, the inhibition in assay [1] was found to be 9.06%; in assay [2] it was 12.2%; in assay [3], 6.27%.

For `CN1CCC(NCc2cccc(-c3ccc(S(=O)(=O)NCc4ccccc4)cc3)c2)CC1`, the inhibition in assay [1] came out at 8.1%; in assay [2], 7.9%; in assay [3], 10.3%.

As for `CC1CCC(C[C@@H](C(=O)N[C@H](C(=O)Nc2nccs2)[C@@H](C)O)[C@H](CCC(F)(F)F)N(O)C=O)CC1` (stereo partly drawn), the inhibition was 0.36% in assay [1], -2.34% in assay [2] and 0.78% in assay [3].

Consider `O=c1cc(NCCCNCc2ccc(Cl)c(Cl)c2)[nH]c2ccc(C(F)(F)F)cc12`, for which the results for the inhibition in assay [1], in assay [2] and in assay [3] were 2.13%, 1.67% and 2.08%, respectively.

Consider `COc1ccc(S(=O)(=O)N2CCC3(CC2)OCC(=O)NC3c2ccc(Cl)c(Cl)c2)cc1` (stereo not drawn), for which the inhibition stood at 2.93% in assay [1], 1.47% in assay [2] and 0.92% in assay [3].

Regarding `O=C(CN1CCN(C(C(=O)Nc2cc(C(F)(F)F)ccc2Cl)c2ccccc2)CC1)NC1CC1` (stereo not drawn), the results for the inhibition in assay [1], in assay [2] and in assay [3] were 0.74%, 2.72% and 3.2%, respectively.

Regarding `Cc1ccc2[nH]c(-c3cc(-c4ccc(OCc5ccccc5)cc4)cnc3N)nc2c1`, the inhibition in assay [1] is 1.75%; in assay [2], 2.05%; in assay [3], -0.31%.

As to `Nc1nccc2ccc(-c3cccc4ncccc34)cc12`, the values for the inhibition in assay [1], in assay [2] and in assay [3] were 1.74%, 0.04% and 1.15%, respectively.

For `C=CCN1Cc2c(O)cccc2C(c2ccc(O)c(O)c2)C1` (stereo not drawn), the inhibition in assay [1] turned out to be 6.49%; in assay [2] it was 5.18%; in assay [3] it was 4.91%.

In the case of `Cc1sc(C)c(CNCCCNc2cc(=O)c3ccccc3[nH]2)c1Br`, the inhibition in assay [1] was 2.08%; in assay [2], 2%; in assay [3], -3.4%.

Regarding `CCCCNC(=O)[C@@H]1CCCN1C(=O)c1ccc(O)c(-c2ccc(Cl)c(Cl)c2)c1`, the inhibition is 1.42% in assay [1], 0.27% in assay [2] and -3.49% in assay [3].

Regarding `COc1ccc(NS(=O)(=O)c2ccc(C(=O)Nc3ccc(C(F)(F)F)cc3)cc2)cc1N1CCN(CC2CC2)CC1`, the inhibition in assay [1] was 0.55%; in assay [2] it was 0.6%; in assay [3] it was -7.4%.

As to `CC12CCC(CN(CC(O)Cn3c4ccccc4c4cc(I)ccc43)C1)C2(C)C` (stereo not drawn), the inhibition in assay [1] is 2.02%; in assay [2], 2.5%; in assay [3], 0.07%.

On to `N#Cc1ccc(CCNc2nccc(-c3cccc(CN4CCNCC4)c3)n2)cc1`, for which the inhibition was determined as 12.3% in assay [1], 12.8% in assay [2] and 6.7% in assay [3].

Regarding `O=C(Nc1cccc(-c2ccc(-c3nc4cc(C(F)(F)F)ccc4[nH]3)cc2)c1)Nc1ccc(Cl)c(Cl)c1`, the inhibition in assay [1] turned out to be 3.88%; in assay [2], 2.8%; in assay [3], 1.65%.

In the case of `O=C1C2C3SC(c4c3ccc3ccccc43)C2C(=O)N1c1ccccc1` (stereo not drawn), the inhibition is -0.44% in assay [1], 0.31% in assay [2] and -1.01% in assay [3].

Consider `CCNc1cc(C(=O)N[C@@H](Cc2ccccc2)[C@H](O)CN[C@@H]2CCc3ccccc32)cc(N2CCCCS2(=O)=O)c1`, for which the inhibition in assay [1] stood at 1.06%; in assay [2] it was 1.96%; in assay [3], 1.17%.

Regarding `Cc1ccc2[nH]c(-c3ccccc3N)cc2c1`, the results for the inhibition in assay [1], in assay [2] and in assay [3] were 3.92%, 4.5% and 4.49%, respectively.

For the molecule `COc1cccc(CNc2noc(-c3c(-c4ccccc4)noc3C)n2)c1OC`, the inhibition in assay [1] amounted to 3.64%; in assay [2] it was 3.83%; in assay [3], 2.76%.

With `COc1cc2c(cc1OC)C(C(=O)c1ccccc1)=NCC2`, the inhibition in assay [1] was found to be 1.66%; in assay [2], 2.92%; in assay [3] it was 2.28%.

Regarding `Cc1cc(N[C@@H](CC(C)C)C(=O)NCCOc2ccccc2)nc(NCCOc2ccccc2)n1`, the inhibition in assay [1] turned out to be 3.79%; in assay [2] it was 1.16%; in assay [3], 17.1%.

As to `CN(CCc1ccccn1)c1cccc2c1nc(-c1cccnc1)n2CCNCc1ccccc1`, the values for the inhibition in assay [1], in assay [2] and in assay [3] were 14.8%, 13.4% and 11.3%, respectively.

`O=C(O)CCCN1CCCC(=C(c2ccccc2)c2ccccc2)C1`: the inhibition came out at 3.04% in assay [1], 3.64% in assay [2] and 4.81% in assay [3].

As for `Cc1cccc2nc(-c3cccc(-c4ccc(CN5CCC(C(N)=O)CC5)cc4)c3)[nH]c12`, the inhibition in assay [1] was determined as 9.22%; in assay [2] it was 9.68%; in assay [3], 9.06%.

On to `COc1ccc(-c2ccc(NC(=O)c3cccc(C#N)c3)cc2)cc1CN1CCNCC1`, for which the inhibition in assay [1] worked out at 9.28%; in assay [2], 5.74%; in assay [3], 4.28%.

With `CC(=O)Nc1ccc(C(=O)Nc2cccc(-c3ccc(-c4nc5cc(C(F)(F)F)ccc5[nH]4)s3)c2)cn1`, the inhibition in assay [1] was 3.05%; in assay [2], 3.45%; in assay [3] it was 4.26%.

With `O=[N+]([O-])c1cccc(CNCC2CCN(Cc3ccc4ccccc4c3)CC2)c1`, the inhibition stood at 16.5% in assay [1], 3.55% in assay [2] and 2.23% in assay [3].

For `Cc1ccc2c(=O)cc(CCc3cccc(F)c3F)n(CC(=O)N(Cc3ccc(-c4ccc(C(F)(F)F)cc4)cc3)C3CCN(C(C)C)CC3)c2n1`, the results for the inhibition in assay [1], in assay [2] and in assay [3] were -2.51%, -0.71% and -1.8%, respectively.

Consider `O=C(Cc1c[nH]cn1)Nc1ccc(-c2ccc(-c3nc4ccccc4[nH]3)s2)cc1`, for which the inhibition was found to be 4.05% in assay [1], 5.17% in assay [2] and 1.71% in assay [3].

Consider `c1cc(CN2CCCCC2)cc(-c2ccc(-c3nc4ccccc4[nH]3)s2)c1`, for which the inhibition was 4.86% in assay [1], 1.16% in assay [2] and -0.82% in assay [3].

On to `c1ccc(Oc2ccc(Nc3ccnc4cc(-c5cccc(CNCCN6CCOCC6)c5)ccc34)cc2)cc1`, for which the inhibition in assay [1] was -0.34%; in assay [2] it was -0.08%; in assay [3], 1.68%.

With `Cc1nc(-c2ccc(-c3ccc(NC(=O)Nc4ccc(I)c(OCCN(C)C)c4)cc3)c(C)c2)no1`, the inhibition in assay [1] turned out to be 7%; in assay [2] it was 5.44%; in assay [3], 3.02%.

Turning to `COc1ccc(CCN(Cc2cccs2)C(=O)c2cc3sccc3n2C)cc1OC`, the inhibition in assay [1] came out at 0.3%; in assay [2] it was 0.45%; in assay [3], 0.18%.
